Consider 20 molecules from PubChem BioAssay (NCI).

The structures appear in SMILES notation. The panel holds about 79,000 compounds, 15% with a hit somewhere; the sample as a whole holds those more often. A number with no mark means an inactive call. The source made the active and inactive calls. No stated cut-off is given here; in the data, active means growth inhibition above about 70%; inactive means the rest.

Assay [1] in a line: NCI Yeast Anticancer Drug Screen. Data for the rad50 strain (AID 155).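 Further: 0% = growth of vehicle-only cultures of the same strain.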 The following applies: S. cerevisiae rad50 strain growth inhibition; at 50.0 µM; active compounds read high. The method, boiled down:
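DNA repair mutant yeast, compound exposure, growth read-out; inhibition is taken relative to vehicle.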

A short description of assay [2]: NCI Yeast Anticancer Drug Screen. Data for the mec2-1 strain (AID 157). The following applies: S. cerevisiae mec2-1 strain, at 50.0 µM, active compounds read high. In a few lines:
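Yeast mec2-1 mutant treated with compound. Readout: growth inhibition vs vehicle controls.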

Assay [3] can be described thus: NCI Yeast Anticancer Drug Screen. Data for the sgs1 mgt1 strain (AID 161).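 Further: 0% = growth of cultures given vehicle only.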 The following applies: S. cerevisiae sgs1 mgt1 strain, at 50.0 µM, active compounds read high. In a few lines:
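Inhibition of yeast growth, normalised to vehicle-treated controls, is reported for a strain bearing genetic alterations in DNA damage repair.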

Assay [4] in a line: NCI Yeast Anticancer Drug Screen. Data for the cln2 rad14 strain (AID 165).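 Further: 0% = growth equal to vehicle treated cultures.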 As to conditions: S. cerevisiae cln2 rad14 strain, at 50.0 µM, active compounds read high. The method, boiled down:
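cln2 rad14 yeast strain; compound exposure; growth inhibition read vs vehicle controls.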

Assay [5] can be described thus: NCI Yeast Anticancer Drug Screen. Data for the bub3 strain (AID 167). The following applies: S. cerevisiae bub3 mutant strain, at 50.0 µM, active compounds read high. The method, boiled down:
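In this screen, a yeast mutant lacking normal mitotic checkpoint function is challenged with compound. Relative growth versus vehicle gives the inhibition value.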

The nature of assay [6]: NCI Yeast Anticancer Drug Screen. Data for the mlh1 rad18 strain (AID 175). The following applies: S. cerevisiae mlh1 rad18 strain growth inhibition; at 50.0 µM; active compounds read high. The method, boiled down:
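Yeast w/ defined DNA-repair lesions; compound exposure; growth vs vehicle controls → % inhibition.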

`CC(=O)OC(C)/C=C\C#N` (stereo not given): the growth inhibition was -17.9% in assay [1]; 14.3% in assay [2]; 5.25% in assay [3]; -2.65% in assay [4]; 0.35% in assay [5]; 37.8% in assay [6].

For the molecule `O=C(O)/C(O)=C(/O)C(=O)O.[NH-]C1CCCCC1[NH-].[Pt+2]`, the growth inhibition is 27.3% in assay [1]; 29.1% in assay [2]; 28.4% in assay [3]; 16.1% in assay [4]; 26.9% in assay [5]; 25.6% in assay [6].

As to `O=C(O)c1cscc1-c1ccccc1`, the growth inhibition in assay [1] is 2.5%; in assay [2], -0.05%; in assay [3], -6.9%; in assay [4], -19.9%; in assay [5], -12.1%; in assay [6] it was 3.6%.

As for `N#Cc1cc(N2CCCCC2)ccc1[N+](=O)[O-]`, the growth inhibition in assay [1] is 2.6%; in assay [2], -8.35%; in assay [3], -6.2%; in assay [4], -18.1%; in assay [5] it was -4.5%; in assay [6], -0.4%.

Turning to `C/C(C/C(C)=N/C(N)=S)=N\C(N)=S`, the growth inhibition was -37.5% in assay [1]; -23.1% in assay [2]; -15.8% in assay [3]; -12.4% in assay [4]; 0.15% in assay [5]; -13.5% in assay [6].

As to `CCCOc1ccc(C(=O)O)cc1`, the growth inhibition in assay [1] is 10.8%; in assay [2] it was 7.85%; in assay [3] it was 6.3%; in assay [4] it was -2%; in assay [5], -14.8%; in assay [6] it was 4.15%.

As to `CCCCCCCC[N+](C)([O-])CCCCCC[N+](C)([O-])CCCCCCCC` (stereo not given), the growth inhibition was 63.6% in assay [1]; 25.2% in assay [2]; 69.8% in assay [3]; 66.8% in assay [4]; 5.85% in assay [5]; 76.2% (active) in assay [6].

With `O=C(CN1C(=O)c2ccccc2C1=O)Oc1ccccc1`, the growth inhibition in assay [1] was 1.8%; in assay [2] it was -7.4%; in assay [3], 1.1%; in assay [4], -9.05%; in assay [5], 16.4%; in assay [6], -5.45%.

Take `Cc1ccc(C)c(NC(=O)c2ccc([N+](=O)[O-])cc2)c1`: the growth inhibition in assay [1] was -4.55%; in assay [2], 17.4%; in assay [3], 10%; in assay [4], -11.8%; in assay [5], 16.4%; in assay [6], 23.6%.

On to `O=S1(=O)CC=CC1`, for which the growth inhibition in assay [1] is -10.2%; in assay [2] it was 3.45%; in assay [3] it was -7.95%; in assay [4] it was 13.2%; in assay [5] it was 11.9%; in assay [6], 3.15%.

Take `C1CSCC2(COC2)CSCCSCC2(COC2)CS1`: the growth inhibition is -23.1% in assay [1]; -13.4% in assay [2]; -18.9% in assay [3]; -3.05% in assay [4]; -7.35% in assay [5]; -18.6% in assay [6].

For `O=C(O)CCC(NC(=O)CCC(NC(=O)OCc1ccccc1)C(=O)OCc1ccccc1)C(=O)OCc1ccccc1` (stereo not given), the growth inhibition in assay [1] was -13.1%; in assay [2], -31.5%; in assay [3], -10.6%; in assay [4] it was 9.2%; in assay [5] it was 5.4%; in assay [6] it was -10.8%.

For `CCCCc1[nH]nc(-c2n[nH]c(CCCC)c2C)c1C`, the growth inhibition in assay [1] is 25.4%; in assay [2], 14.1%; in assay [3] it was 28.5%; in assay [4], 7.95%; in assay [5], 18.6%; in assay [6] it was 27.9%.

On to `CN(N=O)C(=O)NCCc1ccccc1`, for which the growth inhibition in assay [1] was 13.6%; in assay [2], -11.9%; in assay [3] it was 11.6%; in assay [4], -36.6%; in assay [5] it was -5.2%; in assay [6], 16.2%.

As to `O=C(c1ccc(Br)cc1)C1SC2(C(=O)c3ccc(Br)cc3)SC(C(=O)c3ccc(Br)cc3)C(C(=O)c3ccc(Br)cc3)SC2(C(=O)c2ccc(Br)cc2)SC1C(=O)c1ccc(Br)cc1` (stereo not given), the growth inhibition in assay [1] is -8.8%; in assay [2], 3.75%; in assay [3], -17.4%; in assay [4], -11.9%; in assay [5], -2.95%; in assay [6] it was -24.4%.

As for `CCOC(=O)/C=C\C(=O)OCC`, the growth inhibition in assay [1] was 29.7%; in assay [2], 2.55%; in assay [3], 9.35%; in assay [4], 10%; in assay [5] it was 9.95%; in assay [6], -1.1%.

As to `CC1(C)CC(C(N)=O)C(=O)O1` (stereo not given), the growth inhibition was -17.4% in assay [1]; -4.15% in assay [2]; -21.6% in assay [3]; -25.9% in assay [4]; 5.1% in assay [5]; -2.4% in assay [6].

As for `CC(=O)OC(C(=O)N1CC1)C(OC(C)=O)C(OC(C)=O)C(OC(C)=O)C(=O)N1CC1` (stereo not given), the growth inhibition was 24.1% in assay [1]; 20.9% in assay [2]; 25.4% in assay [3]; 10.1% in assay [4]; 28.6% in assay [5]; 29.3% in assay [6].

`CC(=O)O[C@H]1C(=O)[C@]2(C)[C@@H](OC(=O)OCCC(O)CO)C[C@H]3OC[C@@]3(OC(C)=O)[C@H]2[C@H](OC(=O)c2ccccc2)[C@]2(O)C[C@H](OC(=O)[C@H](O)[C@@H](NC(=O)c3ccccc3)c3ccccc3)C(C)=C1C2(C)C` (stereo not given in full): the growth inhibition in assay [1] is 1.65%; in assay [2] it was -7.2%; in assay [3] it was 2.25%; in assay [4], 3.95%; in assay [5] it was -19.2%; in assay [6], -0.35%.

For `CCOC(=O)Nc1nc2ccccc2n1CN1CCN(c2ccccc2)CC1`, the growth inhibition in assay [1] was 8.4%; in assay [2] it was 7.75%; in assay [3], -8.7%; in assay [4] it was 21.3%; in assay [5] it was 45.3%; in assay [6] it was 16.9%.
